Assay outcomes as filed in PubChem.
Rows were chosen to be rich in hits. Some 8.3% of all compounds tested hit in one or more screens of this group.
MCF10A rerep: A quantitative high throughput screen for small molecules that induce DNA re-replication in MCF 10a normal breast cells; MCF 10A DNA re-replication, Hoechst nuclear intensity, 48 h; Potency, µM (series often up to 46.1 µM), usual class: activators; 2.9% of 350,000 active; further: nearly all actives have a fitted effect of over 50% in size
Gal4-VP16 FLuc: VP16 counterscreen qHTS for inhibitors of ROR gamma transcriptional activity; Drosophila S2 Gal4-VP16 UAS-luciferase, luminescence, 20 h; Potency, µM (titrated, usually from 53.6 µM), hits mostly inhibitors; 3.5% of 310,000 active; AID 2546, 2010;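 further: Gal4-VP16 expression switched on by copper sulfate through the metallothionein promoter; nearly all actives have a fitted effect of over 50% in size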
RORgamma inh: qHTS for inhibitors of ROR gamma transcriptional activity | Nuclear receptor ROR-gamma (Mus musculus), P51450 | Drosophila S2 Gal4-RORgamma UAS-luciferase reporter, 20 h | Potency, µM (titrated, usually from 53.6 µM), usual class: inhibitors | 5.4% of 310,000 active; further: nearly all actives have a fitted effect of over 60% in size
Target sequence (P51450 whole entry, looked up, the tested form may be a part): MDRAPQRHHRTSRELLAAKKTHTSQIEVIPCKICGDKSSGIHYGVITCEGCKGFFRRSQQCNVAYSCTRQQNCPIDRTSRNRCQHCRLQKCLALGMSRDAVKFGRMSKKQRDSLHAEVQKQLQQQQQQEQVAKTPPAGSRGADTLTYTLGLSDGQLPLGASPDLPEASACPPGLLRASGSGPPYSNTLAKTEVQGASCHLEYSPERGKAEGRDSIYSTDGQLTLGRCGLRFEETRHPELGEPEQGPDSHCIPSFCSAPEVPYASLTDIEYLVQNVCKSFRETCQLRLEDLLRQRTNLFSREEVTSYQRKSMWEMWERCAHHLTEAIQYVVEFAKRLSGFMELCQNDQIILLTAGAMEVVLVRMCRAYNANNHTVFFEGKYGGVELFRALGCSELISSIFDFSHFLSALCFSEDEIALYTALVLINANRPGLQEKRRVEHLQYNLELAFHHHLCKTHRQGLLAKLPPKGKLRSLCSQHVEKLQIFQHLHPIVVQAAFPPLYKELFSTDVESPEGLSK
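Stable Schneider cell line, Gal4 DNA-binding domain fused to ROR gamma, UAS-luciferase. Cmpd 1 hr RT → CuSO4 700 uM final → 20 hr RT → luciferase reagent 10 min → luminescence.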
SW480 rereplic: A quantitative high throughput screen for small molecules that induce DNA re-replication in SW480 colon adenocarcinoma cells | SW480 DNA re-replication, Hoechst DNA content imaging, 48 h | Potency, µM (titrated, usually from 46.1 µM), most hits filed as activators | 1.8% of 340,000 active; further: nearly all actives have a fitted effect of over 55% in size
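DNA re-replication was detected as more nuclei of elevated Hoechst intensity after 48 hr exposure to compound (23 nL pinned per well of 250 cells).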
BCR signal inh: qHTS Assay to Find Inhibitors of Chronic Active B-Cell Receptor Signaling. ABC-DLBCL IkBa-CBG/CBR reporter, luminescence ratio, 4 h. Potency, µM (highest dose often 46.1 µM), hits mostly inhibitors. 0.05% of 340,000 active; active means well fitted inhibition curve with a large enough effect in the signal ratio, with a control signal flat, not every such curve was filed as active; inconclusive means small, poorly fitted or top-dose-only effect, or effect the other way, or a change in a side signal; the % refers to the signal ratio
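TMD8 ABC-DLBCL cells carrying doxycycline-inducible green luciferase fused to IkappaBalpha plus unfused red luciferase were exposed to compounds (up to 46 uM) for 4 hrs at 37C. Activity came from the overlap-corrected green/red luminescence ratio.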
Giardia kill: Small Molecules that selectively kill Giardia lamblia: qHTS; Giardia lamblia trophozoite viability; activity change, % at 7.66 µM, hits read low; 0.15% of 340,000 active; in the data active means activity change below about -80%; inconclusive means between about -30% and that limit;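 further: parasites exposed to compound for two days anaerobically before the ATP read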
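Trophozoite viability was measured as ATP-dependent luminescence, read 15-30 min after reagent addition. Before that, parasites at 100 cells/well were exposed to compounds for 48 h, anaerobically, at 37 deg C.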
Of the large screens only hits and unclear results are named; the others gave an inactive call. Unless noted, the call rests on the fitted dose curve; in most records, active means well fitted curve in the direction sought with a large enough effect; inconclusive means small, poorly fitted or top-dose-only effect, or another doubt; inactive means no such curve, though single readings can be large; an effect the other way counts as inactive or inconclusive.

CCN(CC)S(=O)(=O)c1ccc(N2CCOCC2)c(NS(=O)(=O)c2cc(C(C)(C)C)ccc2C)c1	BCR signal inh inconclusive
Cc1ccc(S(=O)(=O)Nc2cc(=O)[nH]c(SCc3ccc(Cl)cc3)n2)cc1	MCF10A rerep 18.4µM
COc1ccc(NC(=S)N2CCc3ccccc3C2)cc1OC	RORgamma inh 11µM
COCCNC(=S)NN(c1ccccc1)c1ccccc1	MCF10A rerep inconclusive, Gal4-VP16 FLuc inconclusive, RORgamma inh 7.94µM, SW480 rereplic inconclusive
CC(C)c1ccccc1OCCCCCN1CCOCC1	MCF10A rerep inconclusive (no result: Gal4-VP16 FLuc, RORgamma inh, BCR signal inh)
CS(=O)(=O)N1CCN(c2ccc(NC(=S)NC(=O)c3cccs3)cc2)CC1	BCR signal inh inconclusive
COc1ccccc1C1CC(=O)Nc2cc3c(cc21)OCCO3 (stereo not drawn)	MCF10A rerep 3.7µM, Gal4-VP16 FLuc 11µM, SW480 rereplic 2.1µM, BCR signal inh 23µM
Cc1cc(N2CCC(C)CC2)nc(-n2nc(C)cc2C)n1	Gal4-VP16 FLuc 1.3µM, RORgamma inh 0.4µM, BCR signal inh inconclusive
CCCCC(=O)NC(c1cccs1)c1cc(Cl)c2cccnc2c1O (stereo not drawn)	Gal4-VP16 FLuc 3.5µM, RORgamma inh 2.5µM
CCOc1cc(/C=N/NC(N)=S)cc(Br)c1OCc1ccccc1C	MCF10A rerep inconclusive, Gal4-VP16 FLuc 2.5µM, RORgamma inh 0.79µM, BCR signal inh inconclusive
COc1ccc2nc(SCC(=O)NC3CC3)c(C#N)cc2c1	none
CC(C)CCC(CCNCc1ccccn1)c1ccc(Cl)cc1 (stereo not drawn)	MCF10A rerep inconclusive, RORgamma inh 11.2µM, SW480 rereplic inconclusive, BCR signal inh inconclusive
CCC(C)NC(=O)CSc1nnc(-c2ccc(OC)c(OC)c2)c(-c2ccc(OC)c(OC)c2)n1 (stereo not drawn)	none
COc1cc(C(=O)N/N=C(\Cc2ncc[nH]2)c2ccccc2)cc(OC)c1OC	MCF10A rerep 18.4µM, RORgamma inh inconclusive, SW480 rereplic inconclusive, BCR signal inh inconclusive
C(=N\Nc1nc2ccccc2[nH]1)/c1ccc2ncccc2c1	MCF10A rerep inconclusive, BCR signal inh inconclusive
CCN(CC(=O)Nc1ccc(NC(C)=O)cc1)C(=O)C1CCCC1	none (no result: Gal4-VP16 FLuc, RORgamma inh)
O=C1OCC/C1=C\c1ccc(O)cc1	RORgamma inh inconclusive
S=C(NCCCCc1ccccc1)NCc1ccccc1	Gal4-VP16 FLuc inconclusive, RORgamma inh 16µM
COc1ccc(-c2n[nH]c(=S)n2-c2ccc3c(c2)OCCO3)cc1OC	none
Cc1cc(NC(=O)/C=C/c2ccccc2Cl)n(-c2nc3ccccc3[nH]2)n1	MCF10A rerep 16µM, Gal4-VP16 FLuc 1.3µM, RORgamma inh 1.8µM, SW480 rereplic inconclusive, BCR signal inh inconclusive
Cc1ccccc1C(=O)NC(=S)NC1CCSC1=O (stereo not drawn)	RORgamma inh 11µM, BCR signal inh inconclusive
CC(C)Cc1ccc(CN2CCCC(NC(=O)c3nn(C)c(=O)c4ccccc34)C2)cc1 (stereo not drawn)	MCF10A rerep 20.6µM, SW480 rereplic inconclusive (no result: Gal4-VP16 FLuc, RORgamma inh)
CCC1(c2ccc(F)cc2)NC(=O)N(CC(=O)Nc2ccc(-c3nc4ccc(C)cc4s3)cc2)C1=O (stereo not drawn)	MCF10A rerep inconclusive, RORgamma inh 0.447µM, SW480 rereplic inconclusive
Cc1ccc2c(c1)N(CC(=O)NCCCN1CCOCC1)C(=O)C(C(C)C)O2 (stereo not drawn)	none (no result: Gal4-VP16 FLuc, RORgamma inh)
COc1ccc(-c2cn[nH]c2-c2ccc(OCc3ccc([N+](=O)[O-])cc3)cc2O)cc1	MCF10A rerep 5.8µM, Gal4-VP16 FLuc 2µM, RORgamma inh 2.82µM, SW480 rereplic inconclusive
O=C(CCS(=O)(=O)Cc1ccccc1)N1CCc2ccccc2C1	none
CCCCC(=O)NC(=S)Nc1ccccc1N1CCCCC1	MCF10A rerep inconclusive, Gal4-VP16 FLuc 8.9µM, RORgamma inh 4.5µM, SW480 rereplic inconclusive
